# Vaccinia mCherry = inhibitors of vaccinia virus infection (mCherry reporter signal); Vaccinia virus mCherry reporter infection, fluorescence; Potency, µM (top dose mostly 36.5 µM), without a hit: top-dose activity change, negative = inhibition, most hits filed as inhibitors; hit rate 0.63% among 310,000; AID 720579; calls by dose curve; tested in A549 cells; note: potency is the fitted concentration of half-maximal effect; nearly all actives have a fitted effect of over 35% in size
# HCMV antiviral = blocks human cytomegalovirus replication; HFF cells, HCMV-luciferase reporter, 72 h; stronger effect = lower value; activity change, negative = inhibition, % at 57.5 µM; hit rate 4.5% among 410,000; AID 1259415; in the data active = activity change below about -60%; inconclusive = no clear call, values can overlap the other calls; inactive = above about -39%
#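 Inhibition of viral replication was scored as loss of reporter luminescence in HFFs infected with HCMV-luciferase (MOI 1 PFU/cell) for 72 h; compounds tested at 2 doses, normalized to buffer and Salinomycin controls.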
# HCV inhibitor = blocks hepatitis C virus | AID 651820 | Potency, µM (series often up to 41.8 µM), without a hit: at the highest dose activity change, negative = inhibition, actives largely listed as inhibitors | Huh7.5.1 HCVcc-Cre infection, luciferase reporter, 44 h | hit rate 3.4% among 340,000; active = well fitted inhibition curve with a large enough effect; inconclusive = small, poorly fitted or top-dose-only effect, or another doubt; inactive = no such curve, though single readings can be large or run the other way; note: potency is the fitted concentration of half-maximal effect
#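 1,000 cells/well; 4 h culture; + compound; + HCVcc-Cre (~0.5 moi); 44 h; luciferase substrate, RT 15 min; read 15 sec.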
# VACV Venus inh = inhibitors of vaccinia virus (Venus reporter); Vaccinia virus Venus reporter expression, fluorescence; Potency, µM (top dose mostly 36.5 µM), for the others: top-dose activity change, negative = inhibition, hits mostly inhibitors; hit rate 0.46% among 330,000; calls by dose curve; tested in A549 cells; note: potency is the fitted concentration of half-maximal effect; nearly all actives have a fitted effect of over 30% in size
# Lassa entry inh = inhibitors of Lassa virus binding or cell entry; Lassa virus pseudotype entry inhibition, cell reporter; Potency, µM (highest dose often 37.9 µM), for inactives: at the top dose activity change, negative = inhibition, actives largely listed as inhibitors; hit rate 1.2% among 300,000; calls by dose curve; tested in HEK293 cells; note: potency is the fitted concentration of half-maximal effect; nearly all actives have a fitted effect of over 50% in size
# Marburg entry inh = blocks Marburg virus binding to or entry into cells; hit rate 1.8% among 300,000; Potency, µM (series often up to 37.8 µM), inactives show at the top dose activity change, negative = inhibition, hits mostly inhibitors; Marburg virus pseudotyped entry inhibition, cell reporter; AID 540276; calls by dose curve; tested in HEK293 cells; note: potency is the fitted concentration of half-maximal effect
# An asterisk follows results filed as active; i = inactive; ? = inconclusive; / = no result shown; ! = not confirmed by another sample; [ ] = another dose, or the depositor's remark. An excerpt weighted towards active compounds, which were near 7.8% of everything screened. % is set by controls: 0 for no effect and ±100 for the full control effect.
SMILES,Vaccinia mCherry,HCMV antiviral,HCV inhibitor,VACV Venus inh,Lassa entry inh,Marburg entry inh
Nc1nc(COC(=O)c2ccc3c(c2)OCCO3)nc(Nc2ccccc2)n1,-22%,174,11µM*,-20%,2%,-9%
O=C(Nc1cccc(NC(=O)c2ccc(-c3ccc(Br)cc3)o2)c1)c1ccccc1,/,-40,-14%,-26%,-1%,?
Cc1ccc2nc(NC(=O)CSCC(=O)OCC(=O)c3ccccc3)sc2c1,i,-28,2%,-4%,5.8µM*,?
CC(C)Cc1nc(Nc2ccccc2C#N)c2nnn(Cc3ccccc3)c2n1,i,-28,16µM*,-3%,?,?
CCOc1cc(/C=C2\CN(C)C/C(=C\c3ccc(O)c(OCC)c3)C2=O)ccc1O,?,-100*,22µM*,?,?,?
N/C(Cc1ccc([N+](=O)[O-])cc1)=N\OC(=O)c1ccc([N+](=O)[O-])cc1,-8%,-7,?,-13%,-1%,5%
Cc1nc2ccc(S(=O)(=O)N(CC(=O)Nc3ccc(Cl)cc3)Cc3ccccc3)cc2s1,-9%,-23,/,-18%,?,/
CCOc1ccc(CCNC(=O)c2cccc(-n3c(C)nc4cccnc43)c2C)cc1,i,?,/,-14%,-9%[46.1 µM],/
CCCCn1c2c(cc(C(=O)OC)c1=O)C(=O)CCC2,-9%,0,6%,-8%,/,/
CCCc1cc(C(=O)Nc2cc(C)ccc2O)no1,?,-69*,?,-8%,?,?
CN1NC(=O)CC1c1ccccc1 (centres undefined),-19%,-3,-14%,4%,-12%[46.1 µM],15%[46.1 µM]
C=CCSc1nnc(NC(=O)c2nc(SCC)ncc2Cl)s1,/,-28,18%,/,0%,2%
CCOC(=O)/C=C1\NC(C)(C)CC2=C1CC(O)=C(OC)C2,/,/,/,/,/,8%
O=C(OCc1cccc(C(F)(F)F)c1)c1cc(S(=O)(=O)N2CCOCC2)ccc1F,-10%,-10,10µM*,-21%,?,?
COCCCNC(=O)c1ccc(C(=O)NCCCOC)cc1,-10%,20,/,-3%,28%[14.3 µM],12%
Cc1ccc(-c2noc(CCC(=O)Nc3cc(C)ccn3)n2)cc1,/,-71*,22%,-14%,0%,-10%[46.1 µM]
COc1ccc(S(=O)(=O)Nc2ccc3c(c2)n(C)c(=O)n3C)cc1F,i,-6,?,-13%,-24%[46.1 µM],-5%[46.1 µM]
CCCSc1nnc(NC(=O)Nc2ccccc2)s1,i,-99*,8%,-7%,12%,-23%
COc1cc(C#Cc2c(-c3cncn3C)n(C)c3ccc(Br)cc23)cc(OC)c1,-15%,-9,1.1µM*,?,/,/
CCOc1ccc(N(CC(=O)Nc2ccc(C)cc2)S(=O)(=O)c2c(C)noc2C)cc1,i,-34,-24%,-10%,/,-5%
COc1ccc(Cl)cc1C(=O)NNC(=O)CSc1nncn1C,-19%,-91*,11%,12%,14%[46.1 µM],16%[46.1 µM]
COc1ccc(CNC(C)C2COc3ccccc3O2)c(OC)c1 (centres undefined),/,-8,-6%,-6%,2%,11µM*
Cc1ccc(Sc2nc(C)c([N+](=O)[O-])c(C)c2C#N)cc1,-14%,-70*,-10%,-10%,-1%,-5%[46.1 µM]
CCCc1c(-c2ccccc2Br)ncn1Cc1ccccc1OC,-18%,-73*,/,-17%,/,/
Cc1nc(Cl)c(C(=O)NCc2ccccc2)c(C)c1[N+](=O)[O-],-1%,?,12%,-15%,-12%[46.1 µM],0%[46.1 µM]
SMILES,Vaccinia mCherry,HCMV antiviral,HCV inhibitor,VACV Venus inh,Lassa entry inh,Marburg entry inh
CCN1C(=O)[C@@H]2[C@@H](c3ccc(-c4ccc(OC)cc4)cc3)N3CCCC[C@@]3(C(=O)OC)[C@@H]2C1=O,-15%,26,3.2µM*,-13%,/,/
Cc1ccc(OCC(=O)Nc2ccc(O)c(-c3nc4cc(C)c(C)cc4o3)c2)cc1,17%,/,/,-12%,/,/
CCOC(=O)C1=C(CC)Nc2ccccc2N=C1NC(=O)CCNC(C)=O,-3%,-36,13%,-10%,2.8µM*,3%
COC(=O)CC1=C(C(=O)OC)[C@H](c2cccc(OCC(N)=O)c2)C(C#N)=C(N)O1,/,/,/,/,/,-30%
Cc1ccc2c(=O)n3c(nc2c1)C(Cc1ccc(O)cc1)NC(=O)c1cc2ccccc2cc1-3 (centres undefined),-18%,-65*,/,?,/,/
Cc1ccc(C)c(COC(=O)c2cc([N+](=O)[O-])ccc2N2CCOCC2)c1,?,?,13µM*,-21%,?,?
C[C@H](NC(=O)CSc1nc2c(cc1C#N)CN(C)CC2)c1ccccc1,/,/,/,/,/,18%
CCOC(=O)c1sc(NC(=O)C(C)Sc2nc(-c3ccccc3)cc(C(F)(F)F)n2)c(C(=O)OC)c1C (centres undefined),-3%,-12,/,-15%,-21%[46.1 µM],2%[46.1 µM]
COc1cc(/C=N/Nc2ccccn2)ccc1OCC(C)C,?,-23,8.9µM*,-25%,-5%,?
COc1ccc(S(=O)(=O)N2CCCCCC2)cc1N(C)S(=O)(=O)c1ccc(Cl)cc1,?,-60*,?,-27%,-42%,?
CCN(CC)C(=O)C1=C(C)N(Cc2ccc(C(C)(C)C)cc2)C(=O)C(CC(=O)NC(c2ccccc2)c2ccccc2)C1 (centres undefined),?,-18,/,13µM*,/,/
CCOC(=O)C(Cc1ccccc1)C(=O)NCc1ccccc1 (centres undefined),-10%,-6,12%,-13%,11%,0%
CC(C)NC(=O)NC(=O)COC(=O)c1ccccc1Oc1ccccc1,i,70,13%,0%,?,11µM*
Cc1cc(OCCCCCNCCO)cc(C)c1Cl,/,?,13µM*,/,7%,?
O=[N+]([O-])c1ccc(Nc2nc(NCCN3CCOCC3)nc(Nc3ccc(Cl)cc3)n2)cc1,-25%,/,/,-29%,/,/
Cc1ccc(N=Nc2c(N)n[nH]c2N)cc1,?,46,-2%,?,-6%[46.1 µM],16%[46.1 µM]
O=C(c1ccc(Cl)c([N+](=O)[O-])c1)N(Cc1ccccc1)C1CCS(=O)(=O)C1 (centres undefined),i,?,-16%,0%,-1%,-1%
COc1ccc(/C=C/C(=O)Nc2ccccc2C(=O)O)cc1,-5%,-3,5%,-5%,?,1.6µM*
O=C(/C=C/c1ccc(S(=O)(=O)N2CCOCC2)cc1)Nc1cc(F)ccc1F,-10%,42,?,-11%,-29%[46.1 µM],?
Cc1c(C(=O)NCc2ccco2)cnn1-c1ncc2c(n1)-c1ccccc1CC2,-15%,/,/,-28%,/,/
CC(CCc1ccccc1)NC(=O)COC(=O)c1ccc([N+](=O)[O-])cc1 (centres undefined),?,1,16%,-18%,24%[46.1 µM],12%[46.1 µM]
O=C(NC(=S)Nc1cccc2[nH]ncc12)c1ccccc1,i,-62*,0%,-7%,4%[46.1 µM],?
CCN(CC)CCN(C(=O)c1ccc(CN2CCCCC2)o1)C(C(=O)NC1CCCCC1)c1ccc(F)cc1 (centres undefined),-13%,-26,?,-3%,0%[46.1 µM],5µM*
O=C(Nc1ccc(F)cc1)N[C@H]1CC[C@@]23CCCN2C(=O)CCC[C@H]3C1Cc1ccccc1 (some centres undefined),/,8,/,/,/,/
O=C(CCN1C(=O)C2CCCCC2C1=O)Nc1nc2c(F)cc(F)cc2s1 (centres undefined),/,11,15%,/,/,/
CC(C)c1cc(Br)ccc1OCCCN1C(=O)NC(C)(C)C1=O,/,-28,13µM*,/,?,3%
